hNpr1 antagonist = Natriuretic polypeptide receptor (hNpr1) antagonism - Primary qHTS; AID 1347048, 2019; hit rate 1.6% among 76,000; Potency, µM (top dose mostly 46.3 µM), without a hit: top-dose activity change, negative = inhibition, hits mostly inhibitors; Atrial natriuretic peptide receptor 1 (Homo sapiens), P16066; HEK293 hNpr1 GloSensor cGMP, ANP-stimulated luminescence; calls by dose curve; note: % is set by controls: 0 for no effect and ±100 for the full control effect; nearly all actives have a fitted effect of over 60% in size
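Compound pre-incubated 30 min at room temperature on GloSensor-loaded HEK293 cells stably carrying hNpr1 and the pGS-40F cGMP biosensor. Stimulation uses hNppA at 0.1 nM final; luminescence is taken at baseline and 20 min post-agonist.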
FLuc inh = Firefly luciferase inhibition profiling of diverse chemical library using quantitative high-throughput screening; Potency, µM (series often up to 115 µM), most hits filed as inhibitors; Luciferin 4-monooxygenase (Photinus pyralis), P08659; purified P. pyralis luciferase, luminescence, biochemical; hit rate 2.5% among 76,000; note: % is set by controls: 0 for no effect and ±100 for the full control effect; nearly all actives have a fitted effect of over 65% in size
Target sequence (P08659 whole entry, looked up): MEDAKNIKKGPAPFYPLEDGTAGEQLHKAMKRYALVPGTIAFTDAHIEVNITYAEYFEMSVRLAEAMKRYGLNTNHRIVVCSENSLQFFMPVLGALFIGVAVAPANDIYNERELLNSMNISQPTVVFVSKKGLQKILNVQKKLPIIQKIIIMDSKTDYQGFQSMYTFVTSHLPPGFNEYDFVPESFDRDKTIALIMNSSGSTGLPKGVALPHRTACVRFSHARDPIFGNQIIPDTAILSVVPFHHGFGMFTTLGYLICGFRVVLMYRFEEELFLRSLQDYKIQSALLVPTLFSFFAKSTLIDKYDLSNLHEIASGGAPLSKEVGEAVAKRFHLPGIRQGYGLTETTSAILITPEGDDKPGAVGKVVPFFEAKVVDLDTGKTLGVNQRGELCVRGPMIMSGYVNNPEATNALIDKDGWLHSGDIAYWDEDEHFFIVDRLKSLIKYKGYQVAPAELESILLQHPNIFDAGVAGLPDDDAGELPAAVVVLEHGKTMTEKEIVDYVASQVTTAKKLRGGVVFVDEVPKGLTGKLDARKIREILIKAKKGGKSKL
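Luminescence read by CCD imager after adding enzyme (10nM final) to wells holding compound, titrated in qHTS. Substrates 10uM each D-luciferin and ATP; buffer 50mM Tris acetate pH 7.5, 10mM Mg acetate, Tween-20, BSA.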
GPT2 inh = Primary qHTS assay for inhibitors of Glutamate pyruvate transaminase 2 (GPT2) | Recombinant GPT2, coupled pyruvate oxidase/HRP Amplex Red fluorescence | Potency, µM (series often up to 57.7 µM), for the others: at the highest dose activity change, negative = inhibition, most hits filed as inhibitors | hit rate 0.25% among 100,000; note: % is set by controls: 0 for no effect and ±100 for the full control effect; nearly all actives have a fitted effect of over 60% in size
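Fluorescence read-out: pyruvate from GPT2 turnover coupled to pyruvate oxidase, HRP and Amplex Red (0.2mM ThPP, 0.2U/mL PO and HRP, 50uM Amplex final). Substrates 250uM a-KG, 2mM L-alanine; enzyme 10ng/uL; 30 min RT.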
NIH3T3 tox = Cytotoxic Profiling in NIH 3T3 Cell Line of Diverse Libraries Using Quantitative High-Throughput Screening | NIH 3T3 viability, CellTiter-Glo ATP luminescence, 48-72 h | Potency, µM (doses to about 96.7 µM), for the others: at the top dose activity change, negative = cytotoxicity, actives largely listed as inhibitors | hit rate 4.3% among 94,000 | AID 1345082, 2018; note: % is set by controls: 0 for no effect and ±100 for the full control effect; nearly all actives have a fitted effect of over 55% in size
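Viability of NIH 3T3 cells after 48 or 72 hr compound treatment at 37 °C was assessed by CellTiter-Glo, with luminescence imaged following a 10 min room-temperature step.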
HEK293 tox = Cytotoxic Profiling in HEK 293 Cell Line of Diverse Libraries Using Quantitative High-Throughput Screening; HEK 293 viability, ATP luminescence (CellTiter-Glo), 48-72 h; Potency, µM (top dose mostly 115 µM), inactives show at the highest dose activity change, negative = cytotoxicity, most hits filed as inhibitors; hit rate 6.6% among 94,000; AID 1345083, 2018; note: % is set by controls: 0 for no effect and ±100 for the full control effect; nearly all actives have a fitted effect of over 60% in size
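Cytotoxicity was scored by loss of ATP-coupled luminescence (CellTiter-Glo) in HEK 293 cells. Compound treatment ran 48 or 72 hr at 37 degree Celsius, 5% CO2, 95% humidity.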
Npr1 antag conf = Natriuretic polypeptide receptor (hNpr1) antagonism - Confirmation; shares compounds with hNpr1 antagonist; HEK293 hNpr1 cGMP GloSensor luminescence, ANP-stimulated; Potency, µM (highest dose often 57.6 µM), inactives show top-dose activity change, negative = inhibition, usual class: inhibitors; hit rate 76% among 1,400; calls by dose curve; note: nearly all actives have a fitted effect of over 70% in size
Npr2 selectivity = Natriuretic polypeptide receptor (hNpr2) antagonism - Subtype selectivity assay; shares compounds with hNpr1 antagonist; HEK293 hNpr2 GloSensor cGMP luminescence, CNP-stimulated; Potency, µM (doses to about 57.6 µM), for the others: at the top dose activity change, negative = inhibition, usual class: inhibitors; hit rate 67% among 1,400; AID 1347046, 2019; calls by dose curve; note: nearly all actives have a fitted effect of over 70% in size
FLuc counter = Natriuretic polypeptide receptor (hNpr1) antagonism - Confirmation firefly luciferase (FLuc) inhibition counterscreen; shares compounds with hNpr1 antagonist; purified FLuc enzyme, luminescence, Km substrate; hit rate 0.7% among 1,400; Potency, µM (titrated, usually from 57.6 µM), for inactives: at the highest dose activity change, negative = inhibition, actives largely listed as inhibitors; note: series mostly up to about 58 µM; 0% is about no effect
GloSensor ctrl = Natriuretic polypeptide receptor (hNpr1) antagonism - Counterscreen GloSensor control cell line; shares compounds with hNpr1 antagonist; Potency, µM (titrated, usually from 57.6 µM), for the others: top-dose activity change, negative = inhibition, most hits filed as inhibitors; hit rate 69% among 1,400; HEK293 GloSensor cGMP, SNP-stimulated, luminescence; calls by dose curve; note: % is set by controls: 0 for no effect and ±100 for the full control effect; nearly all actives have a fitted effect of over 70% in size
* = called active by the depositor; i = inactive; ? = inconclusive; / = no result shown; [ ] = remark or other dose. Rows were chosen to be rich in hits. Some 10% of all compounds tested hit in one or more screens of this group. Unless noted, calls come from the whole dose curve; as a rule, active = well fitted curve in the direction sought with a large enough effect; inconclusive = small, poorly fitted or top-dose-only effect, or another doubt; inactive = no such curve, though single readings can be large; an effect the other way counts as inactive or inconclusive. Potency is the fitted concentration of half-maximal effect.

SMILES	hNpr1 antagonist	FLuc inh	GPT2 inh	NIH3T3 tox	HEK293 tox	Npr1 antag conf	Npr2 selectivity	FLuc counter	GloSensor ctrl
O=C1N[C@H](CC(=O)N2CCN(c3ccc(C(F)(F)F)cn3)CC2)C(=O)Nc2ccccc21	?	i	-20.6%	-15.1%	?	?	?	-1.2%	?
Cc1ccc(NC(=O)CCC2CCN(S(=O)(=O)c3ccccc3C)CC2)cc1F	?	i	2.7%	?	-51.9%	?	?	3.5%	?
O=C(C[C@@H]1CCNC[C@@H]1Cc1cc(CN2CCOCC2)on1)NCCN1CCOCC1	7.4%	i	-13.0%	-3.8%	-3.0%	/	/	/	/
N#Cc1ccc([S+](=O)([O-])N2CCC3(CC2)OCCN(CC2CC2)C3=O)cc1	17.8µM*	i	-3.6%[88.5 µM]	?	-21.7%[172 µM]	31.4µM*	?	4.8%[86.2 µM]	28µM*
CN(Cc1n[nH]c2c1CCCCC2)C(=O)c1cn(CC2CCCCC2)nn1	-2.8%	i	-26.9%	?	?	/	/	/	/
CCn1cc(S(=O)(=O)N2C[C@@H](Oc3cccnc3)C[C@H]2C(N)=O)cn1	0.1%	i	4.0%	-16.4%	-10.1%	/	/	/	/
COc1ccccc1CN1CCc2nc(C(=O)Nc3ccc(Cl)cc3)oc2CC1	12.6µM*	i	i	50.1µM*	28.2µM*	14µM*	17.7µM*	-0.1%[86.2 µM]	12.5µM*
COc1cccc(CN2CCc3nc(C(=O)NCC4CC4)oc3CC2)c1	-29.9%[70.6 µM]	i	2.7%[88.5 µM]	?	?	/	/	/	/
Cc1nn2c(c1-c1cccnc1N1CCOCC1)N(CCc1ccccc1)CCC2	3.98µM*	i	i	?	25.1µM*	35.3µM*	31.4µM*	-6.0%[86.2 µM]	?
CCn1nccc1C(=O)N1CCC2(CC1)CC(c1nc(C)no1)N(C)C2 (centres undefined)	3.8%	i	i	-19.8%	-8.0%	/	/	/	/
NC(=O)c1ccc2c(c1)C1(CCN(CC3CC3)C1)CN2Cc1ccccc1 (centres undefined)	-4.5%[70.6 µM]	i	-5.3%[88.5 µM]	?	?	/	/	/	/
COc1ccc(-c2nccn3cc(C(=O)NCc4cccnc4)nc23)cc1	11.2µM*	i	0.7%	?	-28.9%	24.3µM*	19.3µM*	1.3%	3.7%
O=C1c2c(nc(COc3ccc4c(c3)OCO4)n2Cc2ccccc2)NCCN1Cc1ccccc1F	?	i	-10.3%	?	35.5µM*	24.3µM*	?	4.3%	?
Cc1c(C(C)NC(=O)c2ccccc2-c2ncn[nH]2)cnn1-c1ccccn1 (centres undefined)	5.8%	i	-1.0%	2.7%	-0.7%	/	/	/	/
Cc1ccccc1C(=O)N1CCc2c(nc(-c3ccncc3)nc2N(C)C)C1	-2.0%	i	4.0%	?	?	/	/	/	/
O=C(CCC1CCN(S(=O)(=O)c2ccccc2)CC1)NCc1ccc(F)cc1	-24.7%	i	3.4%	?	?	/	/	/	/
CC(C)(C)C(=O)NC1CCN(C(=O)c2ccc(-c3cccs3)cc2)CC1	/	/	i	?	?	/	/	/	/
COc1ccc(C(=O)Nc2ccc3c(c2)CN(Cc2cccc(OC)c2OC)C(=O)CO3)cc1OC	2.9%	i	-0.6%	-24.5%	?	/	/	/	/
COc1ccc(-c2noc(CC3CCN(C(=O)COc4cccc(C)c4)CC3)n2)cc1	15.8µM*	i	i	?	?	21.7µM*	24.3µM*	4.9%	24.3µM*
COc1ccc(C(=O)N[C@H]2CO[C@H]3[C@@H]2OC[C@@H]3Nc2nccc(-c3cccc(F)c3)n2)cc1	-1.5%	i	5.0%	-43.8%	?	/	/	/	/
COc1ccc(-c2cc(N3CCCN(C(=O)c4cc(OC)cc(OC)c4)CC3)n[nH]2)cc1	-15.3%	i	-29.6%	-25.0%	?	/	/	/	/
Cc1nc(-c2ccc(OC3CCN(C(=O)c4cc(C)n(C)n4)C3)cc2)no1 (centres undefined)	?	i	i	?	?	?	?	1.2%	?
C=C(C)CNc1ccc(C(=O)N(CC)Cc2nccn2C)cn1	5.1%	i	-8.0%	-3.3%	-1.9%	/	/	/	/
N#Cc1cccc(CN2CCc3nc(C(=O)NCc4ccncc4)oc3CC2)c1	-25.7%[70.6 µM]	i	2.4%[88.5 µM]	-25.6%[138 µM]	?	/	/	/	/
COc1ccc(-c2noc([C@@H]3C[C@H](NS(=O)(=O)c4ccc5ccccc5c4)CN3C)n2)cc1	20µM*	i	0.0%	?	?	24.3µM*	24.3µM*	?	19.3µM*
O=C(CCc1conc1-c1ccccc1F)NCC1CCCCC1	1.6%	i	-0.9%	-20.4%	?	/	/	/	/
CCC(C)CC(=O)OC1C(=O)C(CO)=CC(O)C1C(C)C (centres undefined)	/	/	i	/	/	/	/	/	/
CC(C)Cc1cc(C[C@@H]2C[C@H](NC3CCOCC3)C2(C)C)no1	5.1%[70.6 µM]	i	2.9%[88.5 µM]	-8.6%[138 µM]	-11.7%[172 µM]	/	/	/	/
C=CCOC(=O)C1=C(C)N=C2SC=C(CC(=O)N3CCCC3)N2C1c1cc(OC)cc(OC)c1 (centres undefined)	10µM*	i	i	-17.2%	?	17.2µM*	15.3µM*	3.4%	5.6%

Source: PubChem
